Results from PubChem BioAssay (NCATS).
“And” between values parts separate entries of the source, which are not always exact repeats. Identical values can stand only once. Results filed as inconclusive are left out. Some structures have more than one record in an assay (separate samples or runs), and their calls can disagree. The source made the active and inactive calls. Calls follow the shape of the dose curve; as a rule, active = well fitted inhibition curve with a large enough effect; inconclusive = small, poorly fitted or top-dose-only effect; inactive = no such curve, though single readings can be large or run the other way.

Assay: Primary qHTS for inhibitors of nuclear receptor binding SET domain protein 2 (NSD2) in an RCH-ACV wild type WT cells (2C) (AID 1645877); also: nearly all actives have a fitted effect of over 70% in size
Conditions: RCH-ACV (leukaemia line) NSD2 WT (2C) viability, CellTiter-Glo, 72 h; series mostly up to 44.9 µM; activity change, negative = cell killing: at the top concentration
Description: Assay Provider: Jonathan D. Licht, MD
University of Florida College of Medicine, Gainesville, FL
Mutations in epigenetic regulators are common in relapsed pediatric acute lymphoblastic leukemia (ALL). Here, we uncovered the mechanism underlying the relapse of ALL driven by an activating mutation of the NSD2 histone methyltransferase (p.E1099K). […] Correction of this mutation restored glucocorticoid sensitivity. The transcriptional response to glucocorticoids was blocked in NSD2 mutant cells due to depressed glucocorticoid receptor (GR) levels and the failure of glucocorticoids to autoactivate GR expression. […] Pre-treatment of NSD2 p.E1099K cell lines and PDX samples with PRC2 inhibitors reversed glucocorticoid resistance in vitro and in vivo.
High-throughput drug screening of isogenic RCH-ACV cell lines was performed at the National Center for Advancing Translational Science (NCATS), National Institutes of Health as previously described (1). Briefly, isogenic RCH-ACV NSD2 p.E1099K mutant (9B) and WT cells (2C) were plated at 500 cells/well in a 1536-well plate with a 72-hour incubation with compounds prior to addition of CellTiter-Glo to assess cell viability. NCATS libraries screened include: NPC, MIPE 5.0, Kinase and NPACT. To determine compound activity in the qHTS assay, the concentration-response data for each sample was plotted and modeled by a four-parameter logistic fit yielding IC50 and efficacy (maximal response) values. The area under the curve (AUC) of the dose-response curve ensures both efficacy (magnitude of cell killing) and potency (concentration that elicits cell killing) are accounted for in the analysis of activity.
1. Tobie D Lee, Olivia W Lee, Kyle R Brimacombe, Lu Chen, Rajarshi Guha, Sabrina Lusvarghi, Bethilehem G Tebase, Carleen Klumpp-Thomas, Robert W Robey, Suresh V Ambudkar, Min Shen, Michael M Gottesman, Matthew D Hall. A High-Throughput Screen of a Library of Therapeutics Identifies Cytotoxic Substrates of P-glycoprotein. Mol Pharmacol. 2019, Nov;96(5):629-640.
% is scaled to controls: 0 for no effect and ±100 for the full control effect; potency is read from the fitted curve at half-maximal effect.

SMILES | outcome | activity change, negative = cell killing | Potency
COC(=O)C1=CO[C@@H](O[C@@H]2O[C@H](CO)[C@@H](O)[C@H](O)[C@H]2O)[C@@H]2C(CO)=CC[C@H]12 | inactive | – | –
COC(=O)C1(C)CCCC2(C)c3ccc(C(C)C)cc3C(O)C(O)C12 (stereo not given) | – | -5.65% (inactive) | –
CC(C)=CCC[C@](C)(O[C@@H]1O[C@H](CO[C@@H]2O[C@@H](CO)[C@H](O)[C@H]2O[C@@H]2OC[C@@H](O)[C@H](O)[C@H]2O)[C@@H](O)[C@H](O)[C@H]1O)[C@H]1CC[C@]2(C)[C@@H]1[C@H](O)CC1[C@@]3(C)CC[C@H](O[C@@H]4O[C@H](CO)[C@@H](O)[C@H](O)[C@H]4O[C@@H]4O[C@H](CO)[C@@H](O)[C@H](O)[C@H]4O)C(C)(C)C3CC[C@]12C (stereo not given in full) | – | -15.6% [at 9.23 µM] (inactive) | –
CC1(C)C2CCC1(C)C(OC(=O)C(O)(CC(=O)O)CC(=O)O)C2 (stereo not given) | – | -3.58% (inactive) | –
CCC(CC)CC1(C(=O)Nc2ccccc2SC(=O)C(C)C)CCCCC1 | – | – | inactive
CC(C)=CCC[C@](C)(O[C@@H]1O[C@H](CO)[C@@H](O)[C@H](O)[C@H]1O)[C@H]1CC[C@]2(C)[C@@H]1[C@H](O)CC1[C@@]3(C)CC[C@H](O)C(C)(C)C3[C@@H](O[C@@H]3O[C@H](CO)[C@@H](O)[C@H](O)[C@H]3O[C@@H]3O[C@@H](C)[C@H](O)[C@@H](O)[C@H]3O)C[C@]12C (stereo not given in full) | – | -9.19% [at 9.23 µM] (inactive) | –
C/C=C(\C)C(=O)OC1C2(O)CC3=C4CC(=O)OC(c5ccoc5)C4(C)CCC3C(C)(C2=O)C(C(OC(C)=O)C(=O)OC)C1(C)C (stereo not given) | – | – | 3830 nM (active)
CC/C=C\[C@H](O)[C@H](O)C1=C(C)C(=O)[C@]2(O1)C(=O)N[C@@](O)(C(=O)c1ccccc1)[C@@H]2O | – | -3.54% [at 17.3 µM] (inactive) | –
COC(=O)c1cc(OC)cc(OC)c1C(=O)c1c(OC)cc2c(c1O)C1CCC(O)C(C)(O2)O1 (stereo not given) | – | 2.56% [at 17.3 µM] (inactive) | –
CC(C)N(CCCNC(=O)Nc1ccc(C(C)(C)C)cc1)C[C@H]1O[C@@H](n2ccc3c(N)ncnc32)[C@H](O)[C@@H]1O | – | – | inactive and 18.6 µM (active)
COc1cc(O[C@@H]2O[C@H](CO[C@H]3OC[C@](O)(CO)[C@H]3O)[C@@H](O)[C@H](O)[C@H]2O)cc(OC)c1O | – | -3.84% [at 17.3 µM] (inactive) | –
CCNC(=O)C1CC(F)(c2ccc(CN3CCCC3)c(F)c2)C1 (stereo not given) | inactive | – | –
C[C@]1(OC(=O)/C=C/c2ccccc2)C[C@@H](O)[C@]2(O)C=CO[C@@H](O[C@@H]3O[C@H](CO)[C@@H](O)[C@H](O)[C@H]3O)[C@@H]21 | – | -4.16% [at 17.3 µM] (inactive) | –
COc1cc(CC2COC(c3ccc(OC4OC(CO)C(O)C(O)C4O)c(OC)c3)C2CO)ccc1O (stereo not given) | inactive [at 17.3 µM] | – | –
COc1cc(O)cc(C)c1C(=O)OC1C(CO)OC(n2ccc(=O)[nH]c2=O)C1OC(C)=O (stereo not given) | – | -14.3% [at 17.3 µM] (inactive) | –
CC1=CC[C@@]2(C)CC[C@@](O)(C(C)C)[C@@H]2[C@@H](O)C1 | – | -16.8% (inactive) | –
CC(O)CCc1ccc(O[C@@H]2O[C@H](CO)[C@@H](O)[C@H](O)[C@H]2O)cc1 (stereo not given in full) | inactive | – | –
O=C(O[C@@H]1O[C@H](CO)[C@@H](O)[C@H](O)[C@H]1O)c1ccccc1 | inactive | – | –
CC1=C2CC3C(CCC3(C)O)C(C)(O)CC2OC1=O (stereo not given) | – | -3.41% (inactive) | –
COC(=O)C1C(c2ccc(O)cc2)C(C(=O)O)C1c1ccc(O)cc1 (stereo not given) | – | -15.1% (inactive) | –

SMILES | outcome | activity change, negative = cell killing | Potency
C[C@]1(OC(=O)/C=C/c2ccc(O)cc2)C[C@@H](O)[C@]2(O)C=CO[C@@H](O[C@@H]3O[C@H](CO)[C@@H](O)[C@H](O)[C@H]3O)C12 (stereo not given in full) | – | -2.19% [at 17.3 µM] (inactive) | –
CCC1=C(C)C(=O)C(C)CC12C(=O)CCC2C(=O)O (stereo not given) | – | 3.54% (inactive) | –
Cc1cn2cc(CC(=O)N3CCC4(CC3)CN(Cc3ccc(-n5nccn5)cc3Cl)C4)nc2s1 | – | -22.5% (inactive) | –
CC(=O)OCC1OC(OC2COC(OC3COC(OC4C(OC5C(CO)OC(OC6CCC7(C)C(CCC8(C)C7CC=C7C9CC(C)(C)CCC9(C(=O)OC9OC(CO)C(O)C(O)C9OC9OCC(OC%10OCC(O)(CO)C%10O)C(O)C9O)C(O)CC78C)C6(C)C)C(O)C5O)OCC(O)C4O)C(O)C3O)C(O)C2O)C(OC(=O)/C=C/c2ccccc2)C(O)C1OC(C)=O (stereo not given) | – | – | 1990 nM (active)
O=C(OCC1=C[C@@H](O)[C@@H]2C=CO[C@@H](O[C@@H]3O[C@H](CO)[C@@H](O)[C@H](O)[C@H]3O)[C@H]12)c1ccc(O)cc1 | – | 0.348% [at 17.3 µM] (inactive) | –
CC(=O)OC/C(=C/C(=O)O)CC[C@@H]1C(C)=CC(=O)[C@@H]2C(C)(C)CCC[C@@]12C | – | -15.2% (inactive) | –
C[C@@H]1O[C@@H](O[C@@H]2[C@@H](O)[C@H](O[C@H]3[C@H](O[C@H]4CC[C@@]5(C)C(CC[C@]6(C)C5CC=C5[C@@H]7CC(C)(C)CC[C@]7(C(=O)O[C@@H]7O[C@H](CO)[C@@H](O)[C@H](O)[C@H]7O)CC[C@]56C)C4(C)C)O[C@H](C(=O)O)[C@@H](O)[C@@H]3O)OC[C@H]2O)[C@H](O)[C@H](O)[C@H]1O (stereo not given in full) | – | -1.93% [at 9.23 µM] (inactive) | –
COC(=O)C1=COC(OC2OC(CO)C(O)C(O)C2O)C2C(COC(=O)/C=C/c3ccc(O)c(O)c3)C(O)C(O)C12 (stereo not given) | inactive [at 17.3 µM] | – | –
COc1cc(O)cc(C)c1C(=O)O[C@H]1[C@@H](O)[C@@H](n2ccc(=O)[nH]c2=O)O[C@@H]1CO | – | -10.9% [at 17.3 µM] (inactive) | –
COc1cc(C2OCC3(O)C(c4ccc(O[C@@H]5O[C@H](CO)[C@@H](O)[C@H](O)[C@H]5O)c(OC)c4)OCC23O)ccc1O (stereo not given in full) | – | 2.23% [at 17.3 µM] (inactive) | –
CCC(C)C(C(=O)O)N1Cc2c(OCC=C(C)C)c(C)c(OC)c(C(=O)O)c2C1=O (stereo not given) | – | -0.801% [at 17.3 µM] (inactive) | –
CC12CC34CC(O)C5C(CO)(CO)CC(=O)CC5(C)C3CC1C2C4 (stereo not given) | inactive | – | –
COc1cc(C(=O)OCC2=CCC3C(C(=O)O)=COC(O[C@@H]4O[C@H](CO)[C@@H](O)[C@H](O)[C@H]4O)C23)ccc1O (stereo not given in full) | inactive [at 17.3 µM] | – | –
CC1=C[C@H]2[C@@H](CC1=O)[C@H](C)C[C@H](O)[C@H]2C(C)C | – | -47.4% (inactive) | –
COc1cc(C(=O)OC[C@@]2(O)CO[C@@H](O[C@H]3[C@H](Oc4ccc(O)cc4)O[C@H](CO)[C@@H](O)[C@@H]3O)[C@@H]2O)cc(OC)c1O | – | -15.8% [at 17.3 µM] (inactive) | –
CC1(C(=O)O)CCCC2(C)C3CCC4CC3(CCC12)CC4C(=O)O (stereo not given) | – | 0.508% (inactive) | –
CC(C)C(NC(=O)c1ccc(O)cc1)C(=O)N1CCCC1C(=O)Nc1c(O)cccc1C(=O)O (stereo not given) | – | -3.22% [at 17.3 µM] (inactive) | –
CC(=O)O[C@H]1[C@H](OC(=O)C(C)C)[C@]2(C)OC3(CC[C@]2(C)[C@H]2CCC[C@]4(CO4)[C@]12C)COC(=O)C3 (stereo not given in full) | – | -13.9% [at 17.3 µM] (inactive) | –
O=C(OC1C=C(CO)C2C(OC3OC(CO)C(O)C(O)C3O)OC=CC12O)c1ccc(O)cc1 (stereo not given) | – | -24.1% [at 17.3 µM] (inactive) | –
CN(C)c1ccc(C2O[C@@H](c3ccccc3)C[C@H](c3ccccc3)O2)cc1 (stereo not given in full) | inactive | – | –
